These results are taken from PMC7862700, “An all-to-all approach to the identification of sequence-specific readers for epigenetic DNA modifications on cytosine”.

What all share (assay): DAPPL (digital affinity profiling via proximity ligation, sequencing); 10 mM Tris-HCl pH 7.5, 50 mM NaCl, 1 mM DTT, 4% glycerol, room temperature, 30 min; GST-TFs on glutathione beads, 16-mer random dsDNA library, 0.1% formaldehyde crosslink after washing; high values mean tight binding
Conditions in all cases: protein: recombinant; tags: N-terminal GST; dsDNA, one strand shown

Experiment [1] deals with T1, ELK1 (Homo sapiens, UniProt P19419 1-428).
T1 sequence: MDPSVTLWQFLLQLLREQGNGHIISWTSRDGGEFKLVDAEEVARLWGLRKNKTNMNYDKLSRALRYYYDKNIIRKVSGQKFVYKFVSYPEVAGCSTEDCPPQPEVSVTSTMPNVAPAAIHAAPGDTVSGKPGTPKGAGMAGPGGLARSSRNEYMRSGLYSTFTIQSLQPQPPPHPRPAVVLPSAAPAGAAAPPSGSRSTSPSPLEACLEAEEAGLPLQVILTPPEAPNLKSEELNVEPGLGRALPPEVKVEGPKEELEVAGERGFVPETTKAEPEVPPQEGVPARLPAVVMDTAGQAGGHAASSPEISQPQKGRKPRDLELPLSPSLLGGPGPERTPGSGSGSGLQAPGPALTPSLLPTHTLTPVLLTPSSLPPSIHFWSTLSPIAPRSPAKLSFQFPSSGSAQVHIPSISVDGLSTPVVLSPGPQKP
In outline: (§1)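 Binding signal is each hexamer's read frequency for a factor divided by its frequency in the tag-only sample. The factors were GST-fused human transcription factors from yeast, captured on glutathione beads, DNA-barcoded and pooled with that sample. Pools were incubated with 200 nmole of a random double-stranded 16-mer DNA library in Tris/NaCl/DTT/glycerol buffer at room temperature for 30 min, then washed, crosslinked with 0.1% formaldehyde, proximity-ligated with BsaI/T4 ligase (1 h, 37 °C), PCR-amplified and sequenced on an Illumina NextSeq500.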

The target in experiment [2] is T2, ERG (Homo sapiens, UniProt P11308 1-479).
T2 sequence: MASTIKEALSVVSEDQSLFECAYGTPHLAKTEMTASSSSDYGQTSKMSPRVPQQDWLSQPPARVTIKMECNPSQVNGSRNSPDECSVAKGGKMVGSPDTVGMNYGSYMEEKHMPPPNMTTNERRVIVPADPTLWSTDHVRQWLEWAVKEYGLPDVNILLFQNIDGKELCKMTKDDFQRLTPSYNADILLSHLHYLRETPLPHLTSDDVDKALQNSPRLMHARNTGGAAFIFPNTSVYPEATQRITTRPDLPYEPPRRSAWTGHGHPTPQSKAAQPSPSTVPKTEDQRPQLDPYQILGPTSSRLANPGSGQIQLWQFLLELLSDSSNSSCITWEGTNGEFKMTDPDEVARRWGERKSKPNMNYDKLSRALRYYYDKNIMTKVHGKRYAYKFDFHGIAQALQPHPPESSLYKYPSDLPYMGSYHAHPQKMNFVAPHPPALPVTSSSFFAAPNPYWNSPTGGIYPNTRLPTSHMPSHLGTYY
Summed up:
as §1

In experiment [3] the target is T3, EHF (Homo sapiens, UniProt Q9NZC4 1-300).
T3 sequence: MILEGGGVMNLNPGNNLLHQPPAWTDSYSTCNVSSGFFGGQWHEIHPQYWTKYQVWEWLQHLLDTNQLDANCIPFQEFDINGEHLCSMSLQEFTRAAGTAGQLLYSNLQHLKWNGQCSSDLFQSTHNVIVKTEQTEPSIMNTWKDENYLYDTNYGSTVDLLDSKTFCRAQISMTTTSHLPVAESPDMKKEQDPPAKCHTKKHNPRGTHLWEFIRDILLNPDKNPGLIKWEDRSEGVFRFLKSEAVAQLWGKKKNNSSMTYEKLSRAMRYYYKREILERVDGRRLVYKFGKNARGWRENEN
Summed up:
as §1

In experiment [4] the target is SPIB (Homo sapiens, UniProt Q01892 1-262). In outline: as §1
SPIB, sequence (Q01892 whole entry): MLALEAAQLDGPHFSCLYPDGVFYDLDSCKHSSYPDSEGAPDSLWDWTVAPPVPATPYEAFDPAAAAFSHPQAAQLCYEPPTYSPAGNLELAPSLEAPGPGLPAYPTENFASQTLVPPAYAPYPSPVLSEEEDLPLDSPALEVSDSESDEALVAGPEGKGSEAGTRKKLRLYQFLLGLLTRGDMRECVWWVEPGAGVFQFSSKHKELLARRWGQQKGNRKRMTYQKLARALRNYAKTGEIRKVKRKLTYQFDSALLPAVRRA
The target of experiment [5] is T4, FEV (Homo sapiens, UniProt Q99581 1-238).
T4 sequence: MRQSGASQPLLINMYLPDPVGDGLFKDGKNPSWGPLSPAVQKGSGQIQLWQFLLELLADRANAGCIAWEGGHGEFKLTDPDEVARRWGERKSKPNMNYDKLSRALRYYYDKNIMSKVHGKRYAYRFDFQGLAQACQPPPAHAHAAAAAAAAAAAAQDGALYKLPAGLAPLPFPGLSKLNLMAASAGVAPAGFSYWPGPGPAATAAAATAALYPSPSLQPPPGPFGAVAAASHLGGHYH
Summed up: as §1

For experiment [6], the target named is ELF4 (Homo sapiens, UniProt Q99607 1-663). Summed up: as §1
ELF4, sequence (Q99607 whole entry): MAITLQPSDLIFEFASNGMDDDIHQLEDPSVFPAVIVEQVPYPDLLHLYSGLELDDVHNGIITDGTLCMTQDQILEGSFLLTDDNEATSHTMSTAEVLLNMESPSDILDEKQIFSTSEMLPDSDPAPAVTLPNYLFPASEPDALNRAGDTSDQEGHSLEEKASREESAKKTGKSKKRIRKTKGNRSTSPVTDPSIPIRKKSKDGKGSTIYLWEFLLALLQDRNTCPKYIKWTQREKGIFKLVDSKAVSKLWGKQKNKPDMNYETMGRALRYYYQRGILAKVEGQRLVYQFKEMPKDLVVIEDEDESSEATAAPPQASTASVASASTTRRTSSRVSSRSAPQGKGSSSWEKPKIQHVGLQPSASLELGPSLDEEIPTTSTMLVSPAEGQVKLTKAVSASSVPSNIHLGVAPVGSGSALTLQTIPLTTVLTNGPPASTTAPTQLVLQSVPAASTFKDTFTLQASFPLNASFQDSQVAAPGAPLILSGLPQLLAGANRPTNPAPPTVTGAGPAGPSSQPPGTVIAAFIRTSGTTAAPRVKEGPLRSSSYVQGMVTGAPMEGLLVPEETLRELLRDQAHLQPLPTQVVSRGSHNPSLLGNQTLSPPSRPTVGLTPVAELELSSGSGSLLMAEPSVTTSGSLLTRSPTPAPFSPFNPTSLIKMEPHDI
For experiment [7], the target named is T5, ELK4 (Homo sapiens, UniProt P28324-2 1-405).
T5 sequence: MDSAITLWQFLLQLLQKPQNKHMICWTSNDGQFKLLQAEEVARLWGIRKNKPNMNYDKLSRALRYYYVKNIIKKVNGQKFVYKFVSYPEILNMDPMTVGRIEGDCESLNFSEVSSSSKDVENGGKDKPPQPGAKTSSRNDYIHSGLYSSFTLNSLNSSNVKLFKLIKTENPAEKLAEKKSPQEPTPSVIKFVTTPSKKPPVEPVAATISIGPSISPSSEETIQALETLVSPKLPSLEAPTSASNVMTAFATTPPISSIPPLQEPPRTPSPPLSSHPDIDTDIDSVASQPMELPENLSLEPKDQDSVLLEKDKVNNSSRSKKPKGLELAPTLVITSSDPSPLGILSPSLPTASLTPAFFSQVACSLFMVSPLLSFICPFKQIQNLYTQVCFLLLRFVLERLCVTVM
In outline: as §1

The target in experiment [8] is T6, ETV2 (Homo sapiens, UniProt O00321 1-342).
T6 sequence: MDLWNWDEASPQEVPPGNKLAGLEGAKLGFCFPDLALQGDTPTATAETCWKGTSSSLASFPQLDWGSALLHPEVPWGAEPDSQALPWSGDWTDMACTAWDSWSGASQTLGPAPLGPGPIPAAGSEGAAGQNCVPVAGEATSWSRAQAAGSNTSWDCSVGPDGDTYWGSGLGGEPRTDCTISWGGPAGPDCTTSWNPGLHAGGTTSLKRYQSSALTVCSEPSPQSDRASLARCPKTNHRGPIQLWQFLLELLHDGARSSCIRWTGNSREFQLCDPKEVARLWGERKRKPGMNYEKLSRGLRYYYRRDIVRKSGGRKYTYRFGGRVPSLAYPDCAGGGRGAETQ
In outline:
as §1

Experiment [9] has as its target ETV1 (Homo sapiens, UniProt P50549 1-477). In outline: as §1
Experiment [10] concerns the target T7, ERF (Homo sapiens, UniProt P50548 1-548).
T7 sequence: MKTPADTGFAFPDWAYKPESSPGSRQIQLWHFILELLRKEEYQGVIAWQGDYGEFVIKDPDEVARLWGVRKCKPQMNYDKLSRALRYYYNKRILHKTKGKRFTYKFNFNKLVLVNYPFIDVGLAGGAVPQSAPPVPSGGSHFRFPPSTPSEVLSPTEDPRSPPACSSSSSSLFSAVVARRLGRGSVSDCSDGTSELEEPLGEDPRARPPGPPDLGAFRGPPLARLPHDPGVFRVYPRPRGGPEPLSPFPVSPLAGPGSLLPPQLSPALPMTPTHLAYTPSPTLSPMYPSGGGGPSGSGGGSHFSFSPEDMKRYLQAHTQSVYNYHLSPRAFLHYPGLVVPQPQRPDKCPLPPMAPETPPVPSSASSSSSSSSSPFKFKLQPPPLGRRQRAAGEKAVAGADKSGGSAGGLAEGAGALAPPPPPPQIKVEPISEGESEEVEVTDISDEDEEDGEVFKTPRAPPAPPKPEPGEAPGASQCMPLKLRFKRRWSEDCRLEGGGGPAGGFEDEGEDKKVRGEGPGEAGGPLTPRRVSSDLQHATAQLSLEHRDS
In outline: as §1

The target in experiment [11] is T8, ETV3L (Homo sapiens, UniProt Q6ZN32 1-361).
T8 sequence: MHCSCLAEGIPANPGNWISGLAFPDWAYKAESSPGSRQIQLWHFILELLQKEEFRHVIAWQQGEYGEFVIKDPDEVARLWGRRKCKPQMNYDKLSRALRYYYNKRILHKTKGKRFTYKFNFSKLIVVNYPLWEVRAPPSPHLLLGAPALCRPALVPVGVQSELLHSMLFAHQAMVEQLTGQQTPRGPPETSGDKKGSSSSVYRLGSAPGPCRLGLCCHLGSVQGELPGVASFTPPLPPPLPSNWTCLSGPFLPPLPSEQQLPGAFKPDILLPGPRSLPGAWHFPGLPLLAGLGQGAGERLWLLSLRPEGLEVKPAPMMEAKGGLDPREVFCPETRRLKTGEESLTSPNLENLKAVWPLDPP
In outline:
as §1

For experiment [12], the target named is T9, ETS2 (Homo sapiens, UniProt P15036 1-469).
T9 sequence: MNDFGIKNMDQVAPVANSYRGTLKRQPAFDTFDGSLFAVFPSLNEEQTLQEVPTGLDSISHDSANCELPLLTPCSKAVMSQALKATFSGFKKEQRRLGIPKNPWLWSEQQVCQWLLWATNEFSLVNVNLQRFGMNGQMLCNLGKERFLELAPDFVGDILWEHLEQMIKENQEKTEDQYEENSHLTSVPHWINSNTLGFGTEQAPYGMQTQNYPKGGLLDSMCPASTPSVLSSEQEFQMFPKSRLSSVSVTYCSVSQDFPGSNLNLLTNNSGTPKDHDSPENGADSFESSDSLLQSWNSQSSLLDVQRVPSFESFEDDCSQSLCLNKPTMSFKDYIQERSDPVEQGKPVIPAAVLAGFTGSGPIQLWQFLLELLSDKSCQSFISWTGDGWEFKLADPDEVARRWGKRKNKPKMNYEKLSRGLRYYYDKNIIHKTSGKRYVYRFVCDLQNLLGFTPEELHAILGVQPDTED
In outline: as §1

Experiment [13] addresses T10, SPDEF (Homo sapiens, UniProt O95238 1-335).
T10 sequence: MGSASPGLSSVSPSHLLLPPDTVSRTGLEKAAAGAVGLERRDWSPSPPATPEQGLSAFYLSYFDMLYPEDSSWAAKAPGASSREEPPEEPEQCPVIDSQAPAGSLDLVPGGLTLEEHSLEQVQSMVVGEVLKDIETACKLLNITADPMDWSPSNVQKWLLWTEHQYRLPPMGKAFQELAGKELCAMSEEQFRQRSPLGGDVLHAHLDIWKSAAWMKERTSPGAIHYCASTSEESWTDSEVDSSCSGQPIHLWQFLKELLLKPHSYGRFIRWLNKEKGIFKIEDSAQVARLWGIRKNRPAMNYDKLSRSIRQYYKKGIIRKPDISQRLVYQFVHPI
In outline: as §1

Experiment [14] concerns the target T11, ETV7 (Homo sapiens, UniProt Q9Y603 1-341).
T11 sequence: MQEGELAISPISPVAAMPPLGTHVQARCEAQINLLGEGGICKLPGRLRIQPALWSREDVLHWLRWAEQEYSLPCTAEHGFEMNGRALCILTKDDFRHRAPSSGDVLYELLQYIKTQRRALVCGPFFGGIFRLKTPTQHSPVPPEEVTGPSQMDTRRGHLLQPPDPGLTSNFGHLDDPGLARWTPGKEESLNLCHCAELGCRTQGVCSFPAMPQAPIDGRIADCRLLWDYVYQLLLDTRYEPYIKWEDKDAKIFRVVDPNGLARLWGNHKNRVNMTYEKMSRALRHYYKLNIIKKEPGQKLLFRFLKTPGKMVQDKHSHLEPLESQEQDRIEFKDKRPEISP
In outline:
as §1

The target in experiment [15] is T12, ETV3 (Homo sapiens, UniProt P41162-2 1-143).
T12 sequence: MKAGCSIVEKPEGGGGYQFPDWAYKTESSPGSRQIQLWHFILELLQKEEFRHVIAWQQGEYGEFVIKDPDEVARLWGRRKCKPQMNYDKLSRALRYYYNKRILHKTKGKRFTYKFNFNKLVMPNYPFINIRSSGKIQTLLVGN
Summed up:
as §1

ETV1, sequence (P50549 whole entry): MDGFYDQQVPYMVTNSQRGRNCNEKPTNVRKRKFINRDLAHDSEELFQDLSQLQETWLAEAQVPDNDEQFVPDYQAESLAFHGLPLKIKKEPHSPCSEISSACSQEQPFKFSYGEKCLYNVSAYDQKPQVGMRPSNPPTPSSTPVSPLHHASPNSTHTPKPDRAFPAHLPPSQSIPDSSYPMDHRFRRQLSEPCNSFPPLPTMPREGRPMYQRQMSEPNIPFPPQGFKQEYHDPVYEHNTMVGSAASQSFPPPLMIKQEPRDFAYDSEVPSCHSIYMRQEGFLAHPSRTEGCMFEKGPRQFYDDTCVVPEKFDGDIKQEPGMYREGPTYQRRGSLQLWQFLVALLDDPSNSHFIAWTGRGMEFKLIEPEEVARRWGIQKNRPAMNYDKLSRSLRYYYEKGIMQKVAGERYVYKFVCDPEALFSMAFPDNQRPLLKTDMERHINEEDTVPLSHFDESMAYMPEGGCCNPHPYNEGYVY

For the sequence ACACCG, the binding signal was 1.05 fold enrichment (6-mer frequency, TF over GST control) in experiment [1]; 1.13 fold enrichment (6-mer frequency, TF over GST control) in [2]; 1.03 fold enrichment (6-mer frequency, TF over GST control) in experiment [3]; 1.06 fold enrichment (6-mer frequency, TF over GST control) in experiment [4]; 1.26 fold enrichment (6-mer frequency, TF over GST control) in experiment [5]; 1.11 fold enrichment (6-mer frequency, TF over GST control) in experiment [6]. The binding signal in experiment [7] was 1.03 fold enrichment (6-mer frequency, TF over GST control); in experiment [8] it was 1.03 fold enrichment (6-mer frequency, TF over GST control); in experiment [9], 1.09 fold enrichment (6-mer frequency, TF over GST control); in [10] it was 1 fold enrichment (6-mer frequency, TF over GST control); in [11], 1.04 fold enrichment (6-mer frequency, TF over GST control); in [12] it was 1.07 fold enrichment (6-mer frequency, TF over GST control). Also, the binding signal was 1.09 fold enrichment (6-mer frequency, TF over GST control) in experiment [13]; 1.01 fold enrichment (6-mer frequency, TF over GST control) in experiment [14]; 1.03 fold enrichment (6-mer frequency, TF over GST control) in experiment [15].
